Results reported in ChEMBL document CHEMBL2218924, “A broad activity screen in support of a chemogenomic map for kinase signalling research and drug discovery” (Biochem J, 2013).

Legend:
[1] = biological target: T1, Serine/threonine-protein kinase TBK1 (Homo sapiens) (UniProt Q9UHD2); conditions: at 10 µM
T1 sequence (whole entry): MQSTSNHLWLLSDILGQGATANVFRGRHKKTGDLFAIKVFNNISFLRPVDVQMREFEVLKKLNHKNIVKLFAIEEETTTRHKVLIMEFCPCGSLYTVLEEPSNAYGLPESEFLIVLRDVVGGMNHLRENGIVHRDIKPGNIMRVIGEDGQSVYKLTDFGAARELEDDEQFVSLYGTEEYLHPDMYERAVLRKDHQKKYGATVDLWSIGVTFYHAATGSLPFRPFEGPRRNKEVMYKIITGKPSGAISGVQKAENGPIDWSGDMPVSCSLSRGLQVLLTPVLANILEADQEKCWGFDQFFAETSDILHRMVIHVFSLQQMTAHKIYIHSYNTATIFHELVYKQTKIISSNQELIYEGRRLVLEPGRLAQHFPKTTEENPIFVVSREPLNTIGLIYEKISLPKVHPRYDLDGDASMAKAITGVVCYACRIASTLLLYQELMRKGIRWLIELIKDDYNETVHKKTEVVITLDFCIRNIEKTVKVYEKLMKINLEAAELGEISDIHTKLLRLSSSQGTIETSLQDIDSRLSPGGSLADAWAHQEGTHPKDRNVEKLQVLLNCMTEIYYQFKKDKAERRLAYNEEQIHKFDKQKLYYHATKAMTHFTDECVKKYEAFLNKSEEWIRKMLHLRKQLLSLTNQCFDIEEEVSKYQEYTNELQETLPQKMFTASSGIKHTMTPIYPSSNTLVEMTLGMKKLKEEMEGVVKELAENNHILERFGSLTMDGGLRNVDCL

[2] = biological target: T2, TGF-beta receptor type-1 (Homo sapiens) (UniProt P36897); conditions: at 1 µM
T2 sequence (whole entry): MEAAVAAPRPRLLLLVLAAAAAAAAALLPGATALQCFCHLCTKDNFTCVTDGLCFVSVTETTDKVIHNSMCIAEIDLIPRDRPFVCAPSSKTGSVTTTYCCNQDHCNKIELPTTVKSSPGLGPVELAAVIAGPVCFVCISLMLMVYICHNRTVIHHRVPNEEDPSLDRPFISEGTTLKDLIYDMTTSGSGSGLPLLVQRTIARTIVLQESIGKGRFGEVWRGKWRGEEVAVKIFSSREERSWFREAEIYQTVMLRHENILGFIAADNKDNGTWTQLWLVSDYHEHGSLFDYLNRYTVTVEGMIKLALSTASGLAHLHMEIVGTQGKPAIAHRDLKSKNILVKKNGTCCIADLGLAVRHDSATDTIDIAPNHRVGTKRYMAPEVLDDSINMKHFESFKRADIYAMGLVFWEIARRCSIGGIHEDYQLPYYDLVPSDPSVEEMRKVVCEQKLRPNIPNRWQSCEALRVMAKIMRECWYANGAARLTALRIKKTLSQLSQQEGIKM

[3] = biological target: T2, TGF-beta receptor type-1 (Homo sapiens); conditions: at 10 µM
[4] = biological target: Insulin-like growth factor 1 receptor (Homo sapiens) (UniProt P08069); conditions: at 1 µM
Sequence of Insulin-like growth factor 1 receptor (Homo sapiens) (P08069 31-736 limits assumed): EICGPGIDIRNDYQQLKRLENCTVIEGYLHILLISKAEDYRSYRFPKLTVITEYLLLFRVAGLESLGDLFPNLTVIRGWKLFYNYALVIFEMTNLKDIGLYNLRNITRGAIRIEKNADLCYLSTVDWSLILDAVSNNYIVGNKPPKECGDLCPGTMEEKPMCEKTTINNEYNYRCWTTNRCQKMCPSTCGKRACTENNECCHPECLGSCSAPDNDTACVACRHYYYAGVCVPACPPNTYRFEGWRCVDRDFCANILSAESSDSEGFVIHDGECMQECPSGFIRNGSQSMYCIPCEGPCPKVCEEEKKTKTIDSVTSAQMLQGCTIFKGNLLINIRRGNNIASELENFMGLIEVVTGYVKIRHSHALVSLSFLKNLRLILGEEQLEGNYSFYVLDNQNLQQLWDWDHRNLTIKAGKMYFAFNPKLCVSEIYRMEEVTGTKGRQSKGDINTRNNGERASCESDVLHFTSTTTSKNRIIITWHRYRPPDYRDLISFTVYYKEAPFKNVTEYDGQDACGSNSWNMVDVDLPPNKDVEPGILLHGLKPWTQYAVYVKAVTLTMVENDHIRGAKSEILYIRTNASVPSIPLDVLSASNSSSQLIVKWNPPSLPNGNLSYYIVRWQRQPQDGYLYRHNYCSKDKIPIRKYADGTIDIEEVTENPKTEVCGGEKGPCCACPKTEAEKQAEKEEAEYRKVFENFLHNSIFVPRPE
Sequence of Insulin-like growth factor 1 receptor (Homo sapiens) (P08069 741-1367 limits assumed): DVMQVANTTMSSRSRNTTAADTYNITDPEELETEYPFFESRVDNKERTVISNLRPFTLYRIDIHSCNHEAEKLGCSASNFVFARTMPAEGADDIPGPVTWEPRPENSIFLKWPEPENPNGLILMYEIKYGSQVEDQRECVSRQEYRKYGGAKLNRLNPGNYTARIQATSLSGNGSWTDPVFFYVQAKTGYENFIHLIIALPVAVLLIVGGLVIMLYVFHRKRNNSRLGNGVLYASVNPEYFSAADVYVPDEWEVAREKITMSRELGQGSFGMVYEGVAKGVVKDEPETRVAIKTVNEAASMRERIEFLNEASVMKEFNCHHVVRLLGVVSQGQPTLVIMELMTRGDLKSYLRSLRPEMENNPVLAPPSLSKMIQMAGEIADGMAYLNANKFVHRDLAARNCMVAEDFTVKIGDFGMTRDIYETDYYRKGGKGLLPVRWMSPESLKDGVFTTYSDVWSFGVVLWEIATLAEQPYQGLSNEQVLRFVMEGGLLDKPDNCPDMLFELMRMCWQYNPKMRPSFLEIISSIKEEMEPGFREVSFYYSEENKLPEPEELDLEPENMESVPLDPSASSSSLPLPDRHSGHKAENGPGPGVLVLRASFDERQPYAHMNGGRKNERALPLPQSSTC

[5] = biological target: Insulin-like growth factor 1 receptor (Homo sapiens) (UniProt P08069); conditions: at 10 µM
[6] = biological target: T3, Inhibitor of nuclear factor kappa-B kinase subunit alpha (Homo sapiens) (UniProt O15111); conditions: at 1 µM
T3 sequence (whole entry): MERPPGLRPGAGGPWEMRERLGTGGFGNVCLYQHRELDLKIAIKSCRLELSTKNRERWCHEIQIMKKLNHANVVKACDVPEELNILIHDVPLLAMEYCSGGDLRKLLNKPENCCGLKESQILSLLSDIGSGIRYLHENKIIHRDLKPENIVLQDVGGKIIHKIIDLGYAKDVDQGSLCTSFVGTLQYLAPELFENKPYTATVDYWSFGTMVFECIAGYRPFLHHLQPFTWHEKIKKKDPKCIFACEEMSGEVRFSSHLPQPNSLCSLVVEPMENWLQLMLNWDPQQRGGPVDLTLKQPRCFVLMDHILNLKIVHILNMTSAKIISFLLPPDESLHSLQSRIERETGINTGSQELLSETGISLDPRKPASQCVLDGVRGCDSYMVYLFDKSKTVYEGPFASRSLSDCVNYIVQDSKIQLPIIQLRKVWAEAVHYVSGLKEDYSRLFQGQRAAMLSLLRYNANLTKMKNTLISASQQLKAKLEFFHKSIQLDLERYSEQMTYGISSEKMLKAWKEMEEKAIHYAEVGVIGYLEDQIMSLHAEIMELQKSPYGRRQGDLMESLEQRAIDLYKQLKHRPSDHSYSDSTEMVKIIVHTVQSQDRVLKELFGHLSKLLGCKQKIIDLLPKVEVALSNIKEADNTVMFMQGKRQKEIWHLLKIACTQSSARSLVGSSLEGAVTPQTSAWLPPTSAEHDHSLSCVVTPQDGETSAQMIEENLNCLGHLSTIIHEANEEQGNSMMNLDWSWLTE

[7] = biological target: T3, Inhibitor of nuclear factor kappa-B kinase subunit alpha (Homo sapiens); conditions: at 10 µM
[8] = biological target: T4, Inhibitor of nuclear factor kappa-B kinase subunit beta (Homo sapiens) (UniProt O14920); conditions: at 1 µM
T4 sequence (whole entry): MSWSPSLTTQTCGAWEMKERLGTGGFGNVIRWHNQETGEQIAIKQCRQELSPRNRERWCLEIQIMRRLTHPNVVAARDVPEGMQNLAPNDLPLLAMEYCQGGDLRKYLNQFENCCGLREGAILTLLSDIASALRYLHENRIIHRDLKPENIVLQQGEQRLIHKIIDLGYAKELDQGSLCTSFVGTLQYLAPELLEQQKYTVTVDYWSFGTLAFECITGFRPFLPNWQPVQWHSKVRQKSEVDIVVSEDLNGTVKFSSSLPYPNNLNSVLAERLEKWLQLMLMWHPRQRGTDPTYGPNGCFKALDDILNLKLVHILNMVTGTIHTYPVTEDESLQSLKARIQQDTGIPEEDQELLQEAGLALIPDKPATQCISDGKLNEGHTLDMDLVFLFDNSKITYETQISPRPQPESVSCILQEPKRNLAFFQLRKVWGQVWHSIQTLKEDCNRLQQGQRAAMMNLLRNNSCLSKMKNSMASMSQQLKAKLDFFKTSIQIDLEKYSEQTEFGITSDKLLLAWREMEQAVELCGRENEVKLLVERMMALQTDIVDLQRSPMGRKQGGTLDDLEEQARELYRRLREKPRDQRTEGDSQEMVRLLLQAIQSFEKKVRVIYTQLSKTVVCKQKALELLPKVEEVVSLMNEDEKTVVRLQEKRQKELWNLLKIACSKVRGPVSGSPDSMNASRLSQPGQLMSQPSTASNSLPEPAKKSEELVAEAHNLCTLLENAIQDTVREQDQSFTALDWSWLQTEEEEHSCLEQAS

[9] = biological target: T4, Inhibitor of nuclear factor kappa-B kinase subunit beta (Homo sapiens); conditions: at 10 µM
[10] = biological target: Insulin receptor (Homo sapiens) (UniProt P06213); conditions: at 1 µM
Sequence of Insulin receptor (Homo sapiens) (P06213 28-758 limits assumed): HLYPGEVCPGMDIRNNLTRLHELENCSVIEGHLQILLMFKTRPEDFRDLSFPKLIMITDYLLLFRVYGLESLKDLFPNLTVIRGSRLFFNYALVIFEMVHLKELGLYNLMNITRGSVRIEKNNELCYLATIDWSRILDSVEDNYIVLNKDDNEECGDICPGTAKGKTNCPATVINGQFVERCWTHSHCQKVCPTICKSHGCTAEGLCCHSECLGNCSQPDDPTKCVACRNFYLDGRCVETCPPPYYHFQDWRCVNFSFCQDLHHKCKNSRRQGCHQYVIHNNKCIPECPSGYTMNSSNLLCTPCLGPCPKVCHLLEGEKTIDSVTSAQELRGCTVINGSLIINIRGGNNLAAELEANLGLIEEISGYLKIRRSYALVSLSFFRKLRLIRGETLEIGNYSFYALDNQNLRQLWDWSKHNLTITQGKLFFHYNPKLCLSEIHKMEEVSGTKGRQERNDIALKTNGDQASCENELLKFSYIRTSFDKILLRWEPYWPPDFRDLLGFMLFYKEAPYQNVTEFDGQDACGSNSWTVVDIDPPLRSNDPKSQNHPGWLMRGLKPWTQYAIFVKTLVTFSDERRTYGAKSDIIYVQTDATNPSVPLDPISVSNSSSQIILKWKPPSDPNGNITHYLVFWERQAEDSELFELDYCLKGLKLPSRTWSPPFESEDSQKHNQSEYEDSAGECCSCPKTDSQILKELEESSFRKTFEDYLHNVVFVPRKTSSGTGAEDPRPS
Sequence of Insulin receptor (Homo sapiens) (P06213 763-1382 limits assumed): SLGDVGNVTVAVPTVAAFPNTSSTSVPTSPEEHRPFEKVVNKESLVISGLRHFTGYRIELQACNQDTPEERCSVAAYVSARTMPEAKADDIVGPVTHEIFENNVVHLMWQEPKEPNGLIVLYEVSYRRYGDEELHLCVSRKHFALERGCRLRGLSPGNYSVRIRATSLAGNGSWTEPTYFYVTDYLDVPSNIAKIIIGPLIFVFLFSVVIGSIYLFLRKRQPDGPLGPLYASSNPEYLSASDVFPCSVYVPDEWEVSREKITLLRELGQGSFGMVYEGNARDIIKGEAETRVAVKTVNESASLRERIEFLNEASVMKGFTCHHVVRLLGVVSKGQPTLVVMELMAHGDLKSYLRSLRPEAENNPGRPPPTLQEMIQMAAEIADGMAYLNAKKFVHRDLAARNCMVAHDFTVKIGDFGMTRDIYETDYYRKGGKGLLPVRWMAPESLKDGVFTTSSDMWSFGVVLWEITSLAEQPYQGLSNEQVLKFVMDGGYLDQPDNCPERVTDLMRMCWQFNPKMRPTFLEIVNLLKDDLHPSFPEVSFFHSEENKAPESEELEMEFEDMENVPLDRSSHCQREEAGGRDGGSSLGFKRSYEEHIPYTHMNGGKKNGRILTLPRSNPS

With `O=C(Nc1cccc(Nc2nccc(Nc3cccc(C(F)(F)F)c3)n2)c1)C1CC1` the residual activity [1] was 32%, the residual activity [2] was 105% and the residual activity [3] was 72%. The residual activity [4] was 90%, the residual activity [5] was 96% and the residual activity [6] was 113%. For the same compound, the residual activity [7] was 88%, the residual activity [8] was 74% and the residual activity [9] was 52%. It also gave a residual activity [10] of 22%.
